Results filed as inconclusive are left out. Activity calls are given as the source filed them. The calls were made as follows, unless noted: active = hit-call score of the fitted dose curve at least 0.9, where 1 is the maximum; inactive = score below 0.9.
Legend:
[1] = biological target: Nuclear respiratory factor 1 (Homo sapiens) (UniProt Q16656); assay: ATG_NRF1_CIS: Attagene CIS-FACTORIAL HepG2 Assay for human Nuclear Respiratory Factor 1 (NRF1) Orphan Gene (AID 2282987); conditions: HepG2 NRF1 cis-element reporter, Attagene multiplex; actives raise or lower the signal
Chain of Nuclear respiratory factor 1 (Homo sapiens) (Q16656 whole entry, looked up): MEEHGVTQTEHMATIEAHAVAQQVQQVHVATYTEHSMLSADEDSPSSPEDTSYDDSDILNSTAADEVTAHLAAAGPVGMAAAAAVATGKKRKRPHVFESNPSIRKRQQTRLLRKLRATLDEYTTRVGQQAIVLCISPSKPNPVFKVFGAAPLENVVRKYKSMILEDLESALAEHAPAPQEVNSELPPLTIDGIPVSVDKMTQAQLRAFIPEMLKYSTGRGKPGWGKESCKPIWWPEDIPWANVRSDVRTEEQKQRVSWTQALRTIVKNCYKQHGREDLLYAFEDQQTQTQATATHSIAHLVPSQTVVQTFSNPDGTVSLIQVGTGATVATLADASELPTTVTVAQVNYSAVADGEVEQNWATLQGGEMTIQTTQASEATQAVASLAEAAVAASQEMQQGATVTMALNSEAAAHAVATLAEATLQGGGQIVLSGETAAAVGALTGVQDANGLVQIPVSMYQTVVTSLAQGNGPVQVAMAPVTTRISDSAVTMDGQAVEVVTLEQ
How it was run: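 Endogenous NRF1-driven reporter transcription measured in transiently transfected human HepG2 liver cells. Readout: reporter mRNA by RT-PCR and capillary electrophoresis with fluorescence detection, 24 h post-dosing. Gain or loss of signal fitted relative to DMSO baseline.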

[2] = ATG_NFI_CIS: Attagene CIS-FACTORIAL HepG2 Assay for human Nuclear Factor I (NFI) (AID 2282989); conditions: HepG2 cis-regulatory reporter, NFI response element transcription; actives raise or lower the signal
How it was run: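 HepG2, transient MRTU, 24 h exposure; RNA→cDNA→PCR→FAM label→HpaI→CE fluorescence. Bidirectional fit, DMSO = baseline.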

[3] = biological target: Myc proto-oncogene protein (Homo sapiens) (UniProt P01106); assay: ATG_Myc_CIS: Attagene CIS-FACTORIAL HepG2 Assay for human Myelocytomatosis (Myc) Proto-Oncogene Transcription Factor (AID 2282990); conditions: HepG2, Attagene cis-reporter transcription factor activity; actives raise or lower the signal
Chain of Myc proto-oncogene protein (Homo sapiens) (P01106 whole entry, looked up, the tested form may be a part): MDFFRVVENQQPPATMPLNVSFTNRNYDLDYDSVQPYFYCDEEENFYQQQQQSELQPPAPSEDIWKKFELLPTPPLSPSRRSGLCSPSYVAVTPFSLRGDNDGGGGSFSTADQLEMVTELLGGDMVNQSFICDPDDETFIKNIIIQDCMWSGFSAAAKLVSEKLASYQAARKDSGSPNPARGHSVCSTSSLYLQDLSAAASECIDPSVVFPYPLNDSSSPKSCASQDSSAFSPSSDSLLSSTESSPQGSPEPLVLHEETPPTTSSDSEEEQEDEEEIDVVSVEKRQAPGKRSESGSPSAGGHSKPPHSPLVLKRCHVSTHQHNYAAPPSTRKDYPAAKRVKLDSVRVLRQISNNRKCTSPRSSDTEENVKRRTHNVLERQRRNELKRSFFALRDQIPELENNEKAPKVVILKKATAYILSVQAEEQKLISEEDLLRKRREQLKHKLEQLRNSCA
How it was run: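 After 24 h chemical treatment of HepG2 cells carrying multiplexed cis-regulated reporter constructs, reporter transcripts quantified by RT-PCR and capillary electrophoresis of fluorescent fragments. Gain or loss fitted against DMSO baseline.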

[4] = ATG_NF_kB_CIS: Attagene CIS-FACTORIAL HepG2 Assay for human Nuclear Factor Kappa B (NF-kB) (AID 2282991); conditions: HepG2 Attagene cis-factorial NF-kB reporter mRNA; actives raise or lower the signal
How it was run: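 Read-out: reporter transcript levels quantified by RT-PCR plus capillary electrophoresis of 6-FAM-labelled, HpaI-cut fragments. Transfected HepG2 cells, 24 h compound exposure, endogenous NF-kB-driven cis element; gain or loss scored versus DMSO.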

[5] = ATG_NRF2_ARE_CIS: Attagene CIS-FACTORIAL HepG2 Assay for human Nuclear Factor Erythroid 2 Related Factor 2 (NFR2) response to Antioxidant Response Elements (ARE) (AID 2282992); conditions: HepG2 Attagene ARE/NRF2 reporter, transcription factor activity; actives raise or lower the signal
How it was run: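 Endogenous transcription factor activity in human liver HepG2 cells is tracked via a cis-element-driven reporter within a multiplexed set. mRNA induction is read by RT-PCR and capillary electrophoresis after 24 h, with DMSO as baseline.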

[6] = ATG_Oct_MLP_CIS: Attagene CIS-FACTORIAL HepG2 Assay for human Octamer-Binding Transcription Factor (Oct) (AID 2282993); conditions: HepG2 Attagene cis-factorial Oct reporter, mRNA; actives raise or lower the signal
How it was run: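 Multiplexed cis-reporter assay in human liver HepG2 cells, 24 h incubation. Reporter RNA amplified and labelled, then resolved by capillary electrophoresis; DMSO serves as negative control and baseline.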

[7] = biological target: Cellular tumor antigen p53 (Homo sapiens) (UniProt P04637); assay: ATG_p53_CIS: Attagene CIS-FACTORIAL HepG2 Assay for human p53 Transcription Factor (AID 2282994); conditions: HepG2 p53 cis-element reporter, Attagene mRNA; actives raise or lower the signal
Chain of Cellular tumor antigen p53 (Homo sapiens) (P04637 whole entry, looked up, the tested form may be a part): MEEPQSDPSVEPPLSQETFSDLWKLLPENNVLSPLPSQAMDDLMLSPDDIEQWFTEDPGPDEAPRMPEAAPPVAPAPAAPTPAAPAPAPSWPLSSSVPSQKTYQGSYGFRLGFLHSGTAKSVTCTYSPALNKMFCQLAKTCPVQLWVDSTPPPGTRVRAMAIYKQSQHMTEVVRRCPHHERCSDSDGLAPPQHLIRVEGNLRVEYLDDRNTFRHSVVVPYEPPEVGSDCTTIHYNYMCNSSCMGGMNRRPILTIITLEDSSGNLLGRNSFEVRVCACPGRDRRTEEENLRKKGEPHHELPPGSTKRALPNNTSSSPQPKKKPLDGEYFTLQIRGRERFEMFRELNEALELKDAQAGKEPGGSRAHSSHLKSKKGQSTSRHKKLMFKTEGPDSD
How it was run: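 Steps: transfect HepG2 with multiplexed cis reporter constructs; dose chemicals 24 h; extract RNA, reverse-transcribe, PCR-amplify reporter sequences; FAM-label, HpaI-digest, resolve fragments by CE. Activity fitted both directions relative to DMSO.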

[8] = biological target: human Peroxisome Proliferator-activated Receptor delta (PPARd), PPARD (gene 5467) (UniProt Q03181); assay: ATG_PPARd_TRANS: Attagene TRANS-FACTORIAL HepG2 Assay for human Peroxisome Proliferator-activated Receptor delta (PPARd) (AID 2283002; active = hit-call score of the fitted dose curve at least 0.9, where 1 is the maximum)
Chain of human Peroxisome Proliferator-activated Receptor delta (PPARd), PPARD (gene 5467) (Q03181 whole entry, looked up, the tested form may be a part): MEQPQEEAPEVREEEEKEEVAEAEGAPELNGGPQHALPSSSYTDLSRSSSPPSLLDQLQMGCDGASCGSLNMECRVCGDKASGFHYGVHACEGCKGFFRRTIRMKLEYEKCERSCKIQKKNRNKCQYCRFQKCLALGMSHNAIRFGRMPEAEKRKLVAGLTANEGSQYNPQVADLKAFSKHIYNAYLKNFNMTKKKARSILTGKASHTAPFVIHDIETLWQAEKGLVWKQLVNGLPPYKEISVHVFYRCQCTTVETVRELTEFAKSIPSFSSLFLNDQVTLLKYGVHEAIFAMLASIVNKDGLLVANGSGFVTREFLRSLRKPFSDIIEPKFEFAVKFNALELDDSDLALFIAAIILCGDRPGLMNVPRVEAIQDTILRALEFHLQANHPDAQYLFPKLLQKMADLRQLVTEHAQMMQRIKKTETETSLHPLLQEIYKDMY
How it was run: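 Read-out is induced reporter mRNA, quantified by RT-PCR with fluorescent labelling and capillary electrophoresis after 24 h dosing. Cells are HepG2 transiently carrying multiple GAL4-UAS reporter units driven by exogenous NR-GAL4 chimeras; DMSO serves as baseline.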

[9] = biological target: Peroxisome proliferator-activated receptor gamma (Homo sapiens) (UniProt P37231); assay: ATG_PPARg_TRANS: Attagene TRANS-FACTORIAL HepG2 Assay for human Peroxisome Proliferator-activated Receptor-gamma (PPARg) (AID 2283007; active = hit-call score of the fitted dose curve at least 0.9, where 1 is the maximum)
Chain of Peroxisome proliferator-activated receptor gamma (Homo sapiens) (P37231 whole entry, looked up, the tested form may be a part): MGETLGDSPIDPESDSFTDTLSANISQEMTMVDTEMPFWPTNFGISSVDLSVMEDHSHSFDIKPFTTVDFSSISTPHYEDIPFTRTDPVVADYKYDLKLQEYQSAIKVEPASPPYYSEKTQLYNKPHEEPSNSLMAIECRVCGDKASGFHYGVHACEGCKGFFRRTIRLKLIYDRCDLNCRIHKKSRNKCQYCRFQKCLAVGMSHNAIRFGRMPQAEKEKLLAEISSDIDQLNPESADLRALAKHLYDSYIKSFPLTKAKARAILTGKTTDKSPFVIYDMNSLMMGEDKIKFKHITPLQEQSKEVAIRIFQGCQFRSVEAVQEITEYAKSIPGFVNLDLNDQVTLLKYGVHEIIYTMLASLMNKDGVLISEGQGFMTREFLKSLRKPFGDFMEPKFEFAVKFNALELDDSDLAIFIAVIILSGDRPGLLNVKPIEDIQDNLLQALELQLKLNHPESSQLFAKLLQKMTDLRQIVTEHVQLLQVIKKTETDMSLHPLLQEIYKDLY
How it was run: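 Read-out: reporter mRNA induction, detected by fluorescence after RT-PCR and capillary electrophoresis. Transiently transfected human HepG2 liver cells carrying a chimeric NR-Gal4 construct were dosed for 24 h; activity was fitted upward relative to DMSO.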

[10] = biological target: Nuclear receptor subfamily 1 group I member 2 (Homo sapiens) (UniProt O75469); assay: ATG_PXR_TRANS: Attagene TRANS-FACTORIAL HepG2 Assay for human Pregnane X Receptor (PXR) (AID 2283008; active = hit-call score of the fitted dose curve at least 0.9, where 1 is the maximum)
Chain of Nuclear receptor subfamily 1 group I member 2 (Homo sapiens) (O75469 whole entry, looked up, the tested form may be a part): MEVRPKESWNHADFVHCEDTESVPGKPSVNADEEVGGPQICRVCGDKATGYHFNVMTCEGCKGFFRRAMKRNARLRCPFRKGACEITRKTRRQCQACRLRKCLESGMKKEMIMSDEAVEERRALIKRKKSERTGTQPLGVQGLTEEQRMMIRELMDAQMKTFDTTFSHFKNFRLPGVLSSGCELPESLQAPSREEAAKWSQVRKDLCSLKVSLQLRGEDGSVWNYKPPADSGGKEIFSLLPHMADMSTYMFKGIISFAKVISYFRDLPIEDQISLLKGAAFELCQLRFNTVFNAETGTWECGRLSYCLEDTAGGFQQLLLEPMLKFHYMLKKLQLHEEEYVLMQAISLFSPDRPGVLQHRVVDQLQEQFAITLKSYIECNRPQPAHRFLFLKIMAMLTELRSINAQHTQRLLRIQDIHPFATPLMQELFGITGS
How it was run: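 HepG2 transfected (FuGene 6) with GAL4-UAS reporter units + PXR-Gal4 chimera; dosed 24 h. Total RNA → oligo(dT) RT → PCR → 6-FAM primer extension → HpaI cut → CE. Gain-of-signal vs DMSO.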

[11] = biological target: human Retinoic Acid Receptor gamma (RARg), RARG (gene 5916) (UniProt P13631); assay: ATG_RARg_TRANS: Attagene TRANS-FACTORIAL HepG2 Assay for human Retinoic Acid Receptor gamma (RARg) (AID 2283009; active = hit-call score of the fitted dose curve at least 0.9, where 1 is the maximum)
Chain of human Retinoic Acid Receptor gamma (RARg), RARG (gene 5916) (P13631 whole entry, looked up, the tested form may be a part): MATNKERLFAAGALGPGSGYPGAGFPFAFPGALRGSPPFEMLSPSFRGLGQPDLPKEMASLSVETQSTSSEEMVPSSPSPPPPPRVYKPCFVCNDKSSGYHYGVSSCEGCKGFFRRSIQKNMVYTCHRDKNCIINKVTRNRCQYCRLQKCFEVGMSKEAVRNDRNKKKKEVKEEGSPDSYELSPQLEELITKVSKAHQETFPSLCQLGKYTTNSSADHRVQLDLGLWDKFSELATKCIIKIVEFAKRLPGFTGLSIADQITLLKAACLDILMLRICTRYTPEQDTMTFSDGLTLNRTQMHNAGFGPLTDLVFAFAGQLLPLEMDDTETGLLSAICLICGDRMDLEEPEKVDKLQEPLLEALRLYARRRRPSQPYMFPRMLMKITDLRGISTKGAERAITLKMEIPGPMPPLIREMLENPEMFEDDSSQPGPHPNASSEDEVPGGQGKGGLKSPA
How it was run: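 Gain-of-signal relative to DMSO is reported from fluorescent capillary electrophoresis of RT-PCR reporter products. These came from HepG2 cells expressing transfected RARg-GAL4 chimeras with UAS reporters, harvested 24 h after dosing.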

[12] = biological target: Retinoic acid receptor alpha (Homo sapiens) (UniProt P10276); assay: ATG_RARa_TRANS: Attagene TRANS-FACTORIAL HepG2 Assay for human Retinoic Acid Receptor alpha (RARa) (AID 2283005; active = hit-call score of the fitted dose curve at least 0.9, where 1 is the maximum)
Chain of Retinoic acid receptor alpha (Homo sapiens) (P10276 whole entry, looked up, the tested form may be a part): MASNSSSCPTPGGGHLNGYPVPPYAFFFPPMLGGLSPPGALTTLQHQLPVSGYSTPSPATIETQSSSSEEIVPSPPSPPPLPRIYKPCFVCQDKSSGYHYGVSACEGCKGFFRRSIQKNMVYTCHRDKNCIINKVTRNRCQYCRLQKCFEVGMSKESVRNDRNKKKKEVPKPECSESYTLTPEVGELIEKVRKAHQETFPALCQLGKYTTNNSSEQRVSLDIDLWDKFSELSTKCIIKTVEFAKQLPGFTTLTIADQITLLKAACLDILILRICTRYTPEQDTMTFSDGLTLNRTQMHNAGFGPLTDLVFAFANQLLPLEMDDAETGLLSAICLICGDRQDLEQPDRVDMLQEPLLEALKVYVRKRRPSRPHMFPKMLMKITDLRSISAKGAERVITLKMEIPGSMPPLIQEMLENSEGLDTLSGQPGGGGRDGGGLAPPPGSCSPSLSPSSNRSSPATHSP
How it was run: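 Reporter transcripts, measured by RT-PCR with fluorescent labeling and capillary electrophoresis after 24 h dosing, reflect activity of an exogenous human RARa–GAL4 fusion in transiently transfected HepG2. Fitted for increase relative to DMSO.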

[13] = biological target: human Retinoic Acid Receptor beta (RARb), RARB (gene 5915) (UniProt P10826); assay: ATG_RARb_TRANS: Attagene TRANS-FACTORIAL HepG2 Assay for human Retinoic Acid Receptor beta (AID 2283004; active = hit-call score of the fitted dose curve at least 0.9, where 1 is the maximum)
Chain of human Retinoic Acid Receptor beta (RARb), RARB (gene 5915) (P10826 whole entry, looked up, the tested form may be a part): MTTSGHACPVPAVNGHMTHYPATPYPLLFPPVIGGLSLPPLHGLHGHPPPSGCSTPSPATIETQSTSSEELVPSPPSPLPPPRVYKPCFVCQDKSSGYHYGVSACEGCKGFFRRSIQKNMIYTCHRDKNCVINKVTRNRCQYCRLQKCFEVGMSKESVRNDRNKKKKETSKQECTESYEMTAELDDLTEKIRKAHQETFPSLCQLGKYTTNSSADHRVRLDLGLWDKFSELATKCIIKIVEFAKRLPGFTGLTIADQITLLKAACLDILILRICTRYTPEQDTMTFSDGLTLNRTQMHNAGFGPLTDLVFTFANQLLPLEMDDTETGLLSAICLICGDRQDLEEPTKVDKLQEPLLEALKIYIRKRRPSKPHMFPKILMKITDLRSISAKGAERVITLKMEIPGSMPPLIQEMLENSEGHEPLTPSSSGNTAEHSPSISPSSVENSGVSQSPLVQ
How it was run: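 HepG2 cells were transiently transfected with GAL4-UAS reporter units that report activity of exogenous chimeric NR-Gal4 proteins, then exposed to compound for 24 h. Reporter mRNA was quantified by RT-PCR with capillary electrophoresis fluorescence, as gain of signal over DMSO.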

Structure (SMILES) | outcome [1] | AC50 [2] | AC50 [3] | outcome [4] | AC50 [5] | AC50 [6] | AC50 [7] | outcome [8] | AC50 [9] | AC50 [10] | outcome [11] | outcome [2] | outcome [3] | outcome [5] | outcome [6] | outcome [7] | outcome [12] | outcome [10] | outcome [9] | outcome [13]
CCc1cc(Cc2cc(CC)c(N)c(CC)c2)cc(CC)c1N | inactive | 53.4 µM (active) | 57.3 µM (active) | inactive | 1.62 µM (active) | 41.9 µM (active) | 27.2 µM (active) | inactive | 0.886 µM (active) | 1.08 µM (active) | inactive |  |  |  |  |  |  |  |  | 
CC(=O)CCC(C)C | inactive |  |  | inactive |  |  |  |  |  |  | inactive | inactive | inactive | inactive | inactive | inactive | inactive | inactive |  | 
CCCCOC(=O)[C@H](C)O | inactive |  |  | inactive |  |  |  | inactive |  |  |  | inactive | inactive | inactive | inactive | inactive | inactive |  | inactive | 
CCOCN(C(=O)CS(=O)(=O)O)c1c(C)cccc1CC | inactive |  |  | inactive |  |  |  |  |  |  | inactive | inactive | inactive | inactive | inactive | inactive |  | inactive | inactive | inactive
CCN=c1cc2oc3cc(NCC)c(C)cc3c(-c3ccccc3C(=O)OCC)c-2cc1C | inactive | 17.5 µM (active) |  | inactive | 0.132 µM (active) | 7.4 µM (active) | 1.56 µM (active) | inactive |  |  |  |  | inactive |  |  |  |  | inactive | inactive | inactive
OCCCc1cccnc1 | inactive |  |  | inactive |  |  |  | inactive |  |  | inactive | inactive | inactive | inactive | inactive | inactive | inactive | inactive | inactive | 
